Consider 19 compounds from PubChem BioAssay (NCATS).

Molecules are shown by their SMILES. Inconclusive results are not listed. Activity calls are given as the source filed them. Calls follow the shape of the dose curve; as a rule, active = well fitted curve in the direction sought with a large enough effect; inconclusive = small, poorly fitted or top-dose-only effect, or another doubt; inactive = no such curve, though single readings can be large; an effect the other way counts as inactive or inconclusive.

One experiment deals with Cytochrome P450 3A4 (Homo sapiens) (UniProt P08684). Nature of the experiment: qHTS Assay for Activators of Cytochrome P450 3A4 (AID 885). Also: nearly all actives have a fitted effect of over 65% in size. The note with it: recombinant CYP3A4, Luciferin-PPXE luminescence, 60 min; series mostly up to 57.1 µM; activity change, positive = activation: at the top concentration. The method, boiled down: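 CYP3A4 activity: Luciferin-PPXE O-dealkylation, 25uM substrate, 200mM KPO4, RT throughout. Read-out is luciferase luminescence; higher values reflect activation.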
Chain of Cytochrome P450 3A4 (Homo sapiens) (P08684 whole entry, looked up): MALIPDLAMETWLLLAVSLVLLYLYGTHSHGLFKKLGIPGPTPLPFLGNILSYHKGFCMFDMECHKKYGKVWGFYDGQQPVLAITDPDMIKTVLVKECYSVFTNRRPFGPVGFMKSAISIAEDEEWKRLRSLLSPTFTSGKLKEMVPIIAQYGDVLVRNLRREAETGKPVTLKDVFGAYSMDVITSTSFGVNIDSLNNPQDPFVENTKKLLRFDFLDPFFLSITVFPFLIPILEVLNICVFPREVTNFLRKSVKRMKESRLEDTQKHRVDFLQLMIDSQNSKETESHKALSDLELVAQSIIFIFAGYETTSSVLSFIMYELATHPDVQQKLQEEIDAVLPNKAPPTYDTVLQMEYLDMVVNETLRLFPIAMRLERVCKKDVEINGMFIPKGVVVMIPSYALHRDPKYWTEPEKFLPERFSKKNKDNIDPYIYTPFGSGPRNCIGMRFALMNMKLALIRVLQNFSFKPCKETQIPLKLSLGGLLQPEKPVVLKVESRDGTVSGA
For `Cc1cc(Nc2ccc(O)cc2)ccc1N`, the “activity change, positive = activation” value was -90.9% (inactive). The same measure, in the same setting: the figure for `CN(C)c1ccc(C2(c3ccc(N(C)C)cc3)OC(=O)c3cc(N(C)C)ccc32)cc1` is -59.2% (inactive). Turning to `CO[C@H]1/C=C/O[C@@]2(C)Oc3c(C)c(O)c4c(O)c(c5c(c4c3C2=O)NC2(CCN(CC(C)C)CC2)N=5)=NC(=O)/C(C)=C\C=C\[C@H](C)[C@H](O)[C@@H](C)[C@@H](O)[C@@H](C)[C@H](OC(C)=O)[C@@H]1C`, the “activity change, positive = activation” value was -49% (inactive). With `Nc1ccc2cc3ccccc3cc2c1`, the “activity change, positive = activation” value was -59.1% (inactive). In the case of `O=C=Nc1ccc(Cc2ccc(N=C=O)cc2)cc1`, the “activity change, positive = activation” value is -40.5% (inactive). In the case of `Cc1cc(O)c(C(C)(C)C)cc1Sc1cc(C(C)(C)C)c(O)cc1C`, the “activity change, positive = activation” value was -50.4% (inactive). As to `CCC(C)Nc1ccc(NC(C)CC)cc1` (stereo unspecified), the “activity change, positive = activation” value was -77.9% (inactive). Turning to `CNc1ccc(O)cc1`, the “activity change, positive = activation” value is -65.5% (inactive). In the case of `O=C1OC2(c3cc(Br)c(O)c(Br)c3Oc3c2cc(Br)c(O)c3Br)c2c(Cl)c(Cl)c(Cl)c(Cl)c21`, the “activity change, positive = activation” value is -68.7% (inactive). On to `Oc1ccc2cc(SSc3ccc4cc(O)ccc4c3)ccc2c1`, for which the “activity change, positive = activation” value was -90.5% (inactive). For `Cc1ccc(S(=O)(=O)Oc2ccc(N=Nc3ccc(-c4ccc(N=Nc5c(O)ccc6cc(S(=O)(=O)O)cc(S(=O)(=O)O)c56)c(C)c4)cc3C)cc2)cc1`, the “activity change, positive = activation” value was -51.2% (inactive).

Tested on in another experiment: not listed separately
Briefly: Cell Viability - LYMP2-001 (AID 921). Also: nearly all actives have a fitted effect of over 70% in size. Also: potency is read from the fitted curve at half-maximal effect.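 As to activity change, negative = cytotoxic: 0% = DMSO only and full inhibition = tetraoctylammonium bromide control wells.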 As to conditions: LYMP2-001 lymphoblastoid cell viability; series mostly up to 92.2 µM; activity change, negative = cytotoxic: at the top concentration. A digest of the protocol: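 Cellular ATP loss read by luciferase luminescence after 24 h compound exposure at 37 C in complete medium. LYMP2-001 lymphoblastoid cells, 2500/well; qHTS concentration-response data fitted with Hill equation for AC50.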
Take `Cc1cc(Nc2ccc(O)cc2)ccc1N`: the Potency is 31.6 µM (active). In the case of `CN(C)c1ccc(C2(c3ccc(N(C)C)cc3)OC(=O)c3cc(N(C)C)ccc32)cc1`, the “activity change, negative = cytotoxic” value is 16.8% (inactive). For `O=C(OCC(COC(=O)c1ccccc1)(COC(=O)c1ccccc1)COC(=O)c1ccccc1)c1ccccc1`, the “activity change, negative = cytotoxic” value is 20.6% (inactive). In the case of `CC(=O)Nc1ccc(C(=O)CCl)cc1`, the Potency was 3.98 µM (active).

With `Nc1ccc2cc3ccccc3cc2c1`, the “activity change, negative = cytotoxic” value is -7.66% (inactive). As to `c1ccc2c(c1)-c1cccc3c1c-2cc1ccccc13`, the “activity change, negative = cytotoxic” value was 0.704% (inactive). `O=C=Nc1ccc(Cc2ccc(N=C=O)cc2)cc1`: the “activity change, negative = cytotoxic” value was 0.412% (inactive). With `O=[N+]([O-])c1cc([N+](=O)[O-])c2ccc(S(=O)(=O)O)cc2c1O`, the “activity change, negative = cytotoxic” value was -2.28% (inactive).

Take `Cc1cc(O)c(C(C)(C)C)cc1Sc1cc(C(C)(C)C)c(O)cc1C`: the Potency was 39.8 µM (active). In the case of `CCC(C)Nc1ccc(NC(C)CC)cc1` (stereo unspecified), the Potency is 5.01 µM (active). As for `CNc1ccc(O)cc1`, the Potency was 3.16 µM (active). Still for that read-out and setting: as for `C=CC(=O)OCCOCCOC(=O)C=C`, the figure is 12.6 µM (active). Consider `c1ccc2c(c1)ccc1cc3c(ccc4ccccc43)cc12`, for which the “activity change, negative = cytotoxic” value is -24.5% (inactive). For the compound `C=C(C)c1ccccc1`, the “activity change, negative = cytotoxic” value is 2.2% (inactive). Turning to `O=C1OC(O)C(C(Cl)Cl)=C1Cl` (stereo unspecified), the Potency was 20 µM (active).
